From PubChem BioAssay
Shown are actives, neighbours in structure and some others; about 2.5% of the full set was active somewhere.
Cruzain inh Det: blocks cruzain activity in presence of Triton detergent; purified cruzain, Z-FR-AMC fluorescence, 0.01% Triton; 200,000 tested, 0.43% active; P25779; Potency, µM, actives largely listed as inhibitors; AID 1478; note: nearly all actives have a fitted effect of over 40% in size
Target sequence (P25779 123-467 limits assumed): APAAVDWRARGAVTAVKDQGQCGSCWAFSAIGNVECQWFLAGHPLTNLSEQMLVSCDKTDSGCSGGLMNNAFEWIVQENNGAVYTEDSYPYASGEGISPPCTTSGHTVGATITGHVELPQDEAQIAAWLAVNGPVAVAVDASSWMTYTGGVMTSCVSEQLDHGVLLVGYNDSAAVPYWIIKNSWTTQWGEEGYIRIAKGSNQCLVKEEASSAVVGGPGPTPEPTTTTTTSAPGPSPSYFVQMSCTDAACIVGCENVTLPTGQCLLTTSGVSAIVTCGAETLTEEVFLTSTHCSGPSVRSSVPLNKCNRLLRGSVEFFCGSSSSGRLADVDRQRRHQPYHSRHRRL
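Detergent-containing run (0.01% Triton X-100) in acetate buffer pH 5.5 with 5 mM DTT: enzyme at 1.5 nM final, 15 min compound preincubation at room temperature, then 2 uM Z-FR-AMC substrate. Activity taken as 60 s fluorescence increase at 360/450 nm.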
Cruzain noTriton: cruzain (T. cruzi) inhibition without detergent. Potency, µM, hits mostly inhibitors. 200,000 tested, 2.3% active. purified cruzain, Z-FR-AMC fluorescence, no detergent. P25779; note: nearly all actives have a fitted effect of over 40% in size
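Detergent-free condition (0.00005% Triton X-100) in acetate buffer pH 5.5 with DTT. 1.5 nM enzyme and compound were pre-mixed 15 min, then 2 uM Z-FR-AMC substrate added; reaction progress from fluorescence change between first and third reads (60 s).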
Hits are given with their value; . = inactive; ? = inconclusive. Calls come from the whole dose curve; as a rule, active = well fitted curve in the direction sought with a large enough effect; inconclusive = small, poorly fitted or top-dose-only effect, or another doubt; inactive = no such curve, though single readings can be large; an effect the other way counts as inactive or inconclusive.

SMILES	Cruzain inh Det	Cruzain noTriton
O=C(COC(=O)CNC(=O)c1ccccc1F)NCCC1=CCCCC1	14µM	10µM
Cc1cccc(CNC(=O)c2ccc3oc(=O)n(Cc4ccccc4)c3c2)c1	.	.
Cc1ccc(-n2nc3cc(C)c(NC(=S)NC(=O)/C=C/c4ccco4)cc3n2)cc1	.	?
CCOCCCn1c(=N)c(C(=O)NC2CCCC2)cc2c(=O)n3cccc(C)c3nc21	.	.
Cc1ccccc1Cc1c(C)nc2c(C(=O)NCc3ccc4c(c3)OCO4)cnn2c1C	.	.
O=C(NCc1ccccc1)c1ccc2c(c1)CCN2S(=O)(=O)c1ccc(Cl)cc1	.	?
CCOC(=O)C1=C(CNCc2ccccc2)NC(=O)NC1c1ccc(C)cc1 (centres undefined)	.	.
CC12CN3CC(c4ccccc4)(CN(C1)C3c1ccc(O)cc1)C2=O (centres undefined)	.	.
Cc1ccc(OCc2nnc(SCC(=O)Nc3nccs3)n2-c2ccccc2)cc1C	.	.
Cc1nc(NC(=O)CC(C)C)sc1-c1csc(Nc2ccc(Cl)cc2Cl)n1	.	16µM
COc1ccccc1NC(=O)C1=C(C)Nc2c(C(=O)Nc3cccc(C)c3)cnn2C1c1ccccc1Cl (centres undefined)	.	25µM
CCc1nnc(NC(=O)c2ccc(-c3cc(C(F)(F)F)ccc3Cl)o2)s1	.	.
O=C(CNC(c1ccccc1)c1ccccc1)Nc1cc([N+](=O)[O-])ccc1Cl	.	25µM
Cc1nn(-c2ccccc2)c(N2CCCC2)c1/C=C1\N=C(c2ccccc2)OC1=O	1.6µM	0.79µM
O=S(=O)(c1cccc(-c2nnc(SCc3ccc(Cl)cc3)o2)c1)N1CCCCC1	.	.
CCOc1ccc(C(=O)NC(=S)Nc2ccccc2N2CCOCC2)cc1Br	.	16µM
COc1ccc(C2=C(CN(C)C)C(c3ccccc3)c3ccccc3O2)cc1 (centres undefined)	.	.
CC(C)CCNC(=O)[C@H](CC(C)C)NC(=O)[C@H]1O[C@@H]1C(=O)O	0.1µM	0.1µM
COc1cccc(NC(CNS(=O)(=O)c2ccc(Cl)cc2)c2ccccc2)c1 (centres undefined)	.	?
CCOc1cc(C2c3c(oc4ccc(F)cc4c3=O)C(=O)N2Cc2ccco2)ccc1O (centres undefined)	.	.
COCC(=O)N1CCCc2ccccc21	.	.
COc1cccc([C@@H]2Nc3ccc(C(=O)O)cc3[C@@H]3C=CC[C@@H]32)c1OC	.	.
O=C1CS(=O)(=O)C2(C(=O)Nc3ccccc32)N1c1cccc(Cl)c1 (centres undefined)	.	.
O=S(=O)(Nc1ccc(-c2ccc(N3CCCC3)nn2)cc1)c1cccc(C(F)(F)F)c1	.	.
COc1ccc(CNC(=O)c2ccc3c(c2)N(Cc2ccccc2)C(=O)c2ccccc2S3(=O)=O)cc1	.	?
SMILES	Cruzain inh Det	Cruzain noTriton
CCc1ccc(NC(=O)C(C)OC(=O)c2ccc(NS(=O)(=O)c3ccc(C)c([N+](=O)[O-])c3)cc2)cc1 (centres undefined)	.	16µM
Cc1cc(C)nc(NS(=O)(=O)c2ccc(NC(=O)c3ccccc3O)cc2)n1	.	.
COc1ccc(S(=O)(=O)c2c(Nc3ccc(C)cc3C)sc(C(=O)c3ccc(F)cc3)c2N)cc1	.	5.01µM
COc1ccccc1C(=O)N(Cc1nc(-c2cccc(C)c2)no1)C(C)C	.	.
O=C(O)[C@@H]1[C@@H](C(=O)NCc2ccncc2)[C@@H]2C=C[C@@H]1O2	.	.
O=C(NN1C(=O)c2cc(Br)ccc2NC1c1ccccc1Cl)c1ccncc1 (centres undefined)	.	.
Cc1cccc(OCC(=O)Nc2cccc(C(=O)OCc3cc(=O)n4c(C)csc4n3)c2)c1	.	.
c1ccc2c(c1)nc(N1CCOCC1)c1nnnn12	.	.
CCc1nnc(SC(CC)C(=O)Nc2ccc(OC)c(Cl)c2)c2cc3occc3n12 (centres undefined)	.	.
O=C(c1ccco1)N1CCC2(CCCN(Cc3ccccc3)C2)CC1	.	.
COc1ccc(NC(=O)c2cc(Cl)ccc2Cl)c([N+](=O)[O-])c1	.	.
Cc1ccc(-n2c(C)cc(/C=C3/C(=N)N4C(c5ccccc5)=CSC4=NC3=O)c2C)cc1	.	6.3µM
Cc1ccc(Nc2nc(-c3sc(NC(=O)c4cccc(Cl)c4)nc3C)cs2)cc1	.	3.98µM
CCCOc1ccc(NC(=O)CC2C(=O)N(c3ccccc3)C(=O)N2Cc2ccc(F)cc2)cc1 (centres undefined)	.	.
O=C(Cc1cn2ccsc2n1)Nc1ccccn1	.	.
Cc1cccc(NC(=O)c2c(N)sc3c2CCC(C)C3)c1 (centres undefined)	.	.
CC(=O)Nc1ccc(NC(=O)C(C)OC(=O)CNC(=O)c2sc3ccccc3c2Cl)cc1 (centres undefined)	11µM	10µM
Cc1cc2c(=O)n(Cc3ccco3)c(SCC(=O)c3ccc(Cl)s3)nc2s1	.	25.1µM
CCOc1ccc(S(=O)(=O)c2c(C(=O)c3ccc(CC)cc3)cnc3ccc(C)cc23)cc1	.	20µM
CCc1ccc(NC(=O)c2ccc3c(c2)c(C)c(C)n3Cc2ccccc2)cc1	.	13µM
Cn1c(=O)c2c(ncn2CC(=O)Nc2cccc(Cl)c2Cl)n(C)c1=O	28µM	?
Cc1cc(=O)oc2cc(OCC(=O)NCc3ccccn3)ccc12	.	.
O=C(NCc1cn2ccsc2n1)c1cccc(C(F)(F)F)c1	.	.
Cc1ccc2cc(/C=C3\N=C(c4ccccc4)OC3=O)c(N3CCOCC3)nc2c1	.	?
CC(C)CN(C#N)c1nc(N2CCOCC2)nc(N2CCOCC2)n1	.	.
SMILES	Cruzain inh Det	Cruzain noTriton
Cc1ccc(OCc2nc(-c3ccc(C(=O)N4CCN(c5cc(Cl)ccc5C)CC4)cc3)oc2C)cc1	.	.
CC(C)c1ccc(/C=C(/C#N)c2nnc(NC(=O)c3ccccc3)s2)cc1	.	12.6µM
NC(CCC(=O)N[C@@H](CS)C(=O)NCC(=O)O)C(=O)O (some centres undefined)	.	.
COc1cccc(C(=O)Nc2nc(-c3ccc(Br)cc3)ns2)c1	.	25µM
CC1CCc2nc3ncn(Cc4ccc(Cl)cc4)c(=O)c3cc2C1 (centres undefined)	.	.
Cc1ccc(-c2nc3ccccc3n2C)o1	.	.
CN(C)c1ccc(NC(=O)CSC2=Nc3ccccc3C3=NC(CC(=O)NCc4ccc5c(c4)OCO5)C(=O)N23)cc1 (centres undefined)	.	.
O=C1CSC2(C(=O)N(Cc3c(F)cccc3Cl)c3ccccc32)N1c1ccc(F)c(F)c1 (centres undefined)	.	.
CC(=O)Nc1ccc(NC(=O)C2Cc3ccccc3N2C(=O)c2ccccc2)cc1 (centres undefined)	.	.
O=C(Nc1sc2c(c1-c1nc3ccccc3[nH]1)CCCC2)C1CCCC1	.	12.6µM
Cc1cc(C)cc(NC(=O)CN(c2cc(C(F)(F)F)ccc2Cl)S(=O)(=O)c2ccccc2)c1	.	.
CCOc1ccccc1N(CC(=O)NCCSc1ccccc1)S(=O)(=O)c1ccccc1	.	.
Cc1ccc(C)c(NC(=O)C(Sc2nc3ccccc3c(=O)n2CC(C)C)c2ccccc2)c1 (centres undefined)	.	20µM
CC1=CCC2CC1C2(C)C (centres undefined)	.	.
